Assay results from PubChem BioAssay (NCATS).
Inconclusive results are not listed. Where a call stands in place of a potency, no number is given. Active and inactive are the calls of the source. Calls follow the shape of the dose curve; as a rule, active = well fitted inhibition curve with a large enough effect; inconclusive = small, poorly fitted or top-dose-only effect; inactive = flat fitted curve, though single readings scatter.

biological target: DNA repair nuclease/redox regulator APEX1 (Homo sapiens) (UniProt P27695); assay: qHTS Validation Assay for Inhibitors of the Human Apurinic/apyrimidinic Endonuclease 1 (APE1) (AID 1705); settings: purified APE1 endonuclease activity, fluorescence, titration; series mostly up to 57.1 µM
Sequence (P27695 whole entry, looked up): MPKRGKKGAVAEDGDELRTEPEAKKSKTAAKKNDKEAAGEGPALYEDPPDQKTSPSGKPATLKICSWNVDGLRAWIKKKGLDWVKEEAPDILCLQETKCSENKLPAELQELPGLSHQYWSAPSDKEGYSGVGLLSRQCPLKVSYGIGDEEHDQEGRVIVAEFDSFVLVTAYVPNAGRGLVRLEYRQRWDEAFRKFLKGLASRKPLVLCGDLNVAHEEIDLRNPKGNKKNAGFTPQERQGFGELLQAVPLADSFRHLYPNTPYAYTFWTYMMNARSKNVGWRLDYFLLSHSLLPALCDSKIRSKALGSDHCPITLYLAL
From the text: Assay Provider: David M. Wilson, III, National Institute on Aging, NIH
Screening Center PI: Austin, C.P.
Screening Center: NIH Chemical Genomics Center [NCGC]
The apurinic/apyrimidinic endonuclease APE1 is the primary mammalian enzyme responsible for the removal of abasic (or AP) sites in DNA and functions centrally in the base excision DNA repair (BER) pathway. […] Thus, targeting APE1 could improve the efficacy of current treatment paradigms by promoting selective sensitization or protection of diseased and normal cells, respectively.
Inhibition of APE1 activity was screened by utilizing double-stranded short substrate containing tetrahydrofuran (THF) abasic site labeled with rhodamine-type fluorophore (TAMRA) at the 5'-end and with non-fluorescent Black Hole Quencher-2 (BHQ-2) at the opposing 3'-end. An increase in the fluorescence intensity due to incision of the abasic site by APE1 was used to measure the enzyme activity.
1. Substrate: 50 nM final concentration of TAMRA/BHQ-2 substrate dispensed throughout the plate.
2. Enzyme: […] nM APE1 final concentration in columns 1, 2, 5-48. Column 1 is neutral (100% activity)
3. Control: Pintool transfer of control inhibitor NSC-13755 to column 2 of all assay plates. Two-fold, 16 pt dilution in duplicate to produce final concentrations in the […] uM - […] nM range.
3. Buffer columns in columns 3 and 4 were used as negative control (no enzyme).
Three uL of enzyme were dispensed to 1536-well Greiner black solid bottom plates. Compounds (23 nL) were transferred via Kalypsys pintool. The plates were incubated for 15 min at room temperature, and then 1 uL of substrate solution was added to start the reaction. The plates were immediately transferred into ViewLux High-throughput CCD imager (Perkin-Elmer) in order to measure the reaction progress in kinetic mode (three reads every 60 seconds) using 525 nm excitation and 598 nm emission fluorescence protocol. The fluorescence intensity difference between the third and the first time points was used to compute reaction progress.
Potency is read from the fitted curve at half-maximal effect.

Row | SMILES | Potency
1 | C[C@@H](NC(=O)/C(C#N)=C/c1ccc(O)c(O)c1)c1ccccc1 | inactive
2 | COc1ccccc1CNCCCCCCNCCCCCCCCNCCCCCCNCc1ccccc1OC | inactive
3 | Cn1c(=O)c2[nH]c(-c3ccccc3)nc2n(C)c1=O | inactive
4 | Cc1ccccc1CNc1ncnc2c1ncn2C1OC(CO)C(O)C1O (stereo not given) | inactive
5 | CCCCCC(O)c1cccc(OCc2ccc3ccccc3n2)c1 (stereo not given) | inactive
6 | COC1=C(OC)C(=O)c2ccccc2C1=O | inactive
7 | COc1cc2c(CCNC(C)=O)c[nH]c2cc1Cl | inactive
8 | COc1cc2nc(N3CCN(C(=O)OCc4ccccc4)C(C(=O)NC(C)(C)C)C3)nc(N)c2cc1OC (stereo not given) | inactive
9 | N=C(N)SCCc1ccc(CCSC(=N)N)cc1 | inactive
10 | Nc1ccn([C@@H]2O[C@H](CO)[C@@H](O)[C@@H]2O)c(=O)n1 | inactive
11 | CCCCCCCCCCCCCCCC(=O)OC(CC(=O)O)C[N+](C)(C)C (stereo not given) | inactive
12 | CC(COc1ccc(/C=C/c2ccccc2)cc1)[N+](C)(C)C (stereo not given) | inactive
13 | CN=c1nc(-c2ccccc2)n(-c2ccccc2)s1 | inactive
14 | N[C@@H](CC(=O)O)C(=O)O | inactive
15 | C#CCN1C(C)=C(C(=O)OC)C(c2cccc([N+](=O)[O-])c2)C(C(=O)OCC)=C1C (stereo not given) | inactive
16 | CN[C@H](CC(C)C)C(=O)N[C@H]1C(=O)N[C@@H](CC(N)=O)C(=O)N[C@H]2C(=O)N[C@H]3C(=O)N[C@H](C(=O)N[C@H](C(=O)O)c4cc(O)cc(O)c4-c4cc3ccc4O)[C@H](O)c3ccc(c(Cl)c3)Oc3cc2cc(c3O[C@@H]2O[C@H](CO)[C@@H](O)[C@H](O)[C@H]2O[C@H]2C[C@](C)(N)[C@H](O)[C@H](C)O2)Oc2ccc(cc2Cl)[C@H]1O | inactive
17 | CN(C)c1nc(N)c(C(=O)N=C(N)N)nc1Cl | inactive
18 | CO/N=C(\C(=O)N[C@@H]1C(=O)N2C(C(=O)O)=C(COC(C)=O)CS[C@H]12)c1csc(N)n1 (stereo in doubt) | 2240 nM (active)
19 | Brc1c(Br)c(Br)c2n[nH]nc2c1Br | inactive
20 | Clc1ccc(N2CCN(Cc3c[nH]c4ncccc34)CC2)cc1 | inactive

Row | SMILES | Potency
21 | NCCSSCCN | inactive
22 | O=C(Nc1cccc(C(=O)Nc2ccc(S(=O)(=O)O)c3cc(S(=O)(=O)O)cc(S(=O)(=O)O)c23)c1)Nc1cccc(C(=O)Nc2ccc(S(=O)(=O)O)c3cc(S(=O)(=O)O)cc(S(=O)(=O)O)c23)c1 | 10000 nM (active)
23 | CCCCCCCCCCCCCCCCCCNC(=O)OCC(COP(=O)([O-])OCC[n+]1ccsc1)OC (stereo not given) | inactive
24 | N#C/C(=C\c1ccc(O)c(O)c1)C(=O)c1ccc(O)c(O)c1 | 282 nM (active)
25 | Cc1ccc(O)c(N=Nc2ccccc2)n1 | inactive
26 | NCCNC(=O)c1ncsc1-c1cccc(F)c1 | inactive
27 | CC(C)NCC(O)COc1cccc2ccccc12 (stereo not given) | inactive
28 | CC(C)(C)NCC(O)COc1nsnc1N1CCOCC1 (stereo not given) | inactive
29 | C=C/C(C)=C/[C@@]1(C)SC(=O)C(C)=C1O | 1000 nM (active)
30 | CN(C)c1nc2c(Br)c(Br)c(Br)c(Br)c2[nH]1 | inactive
31 | C=C[C@@H]1CN2CC[C@@H]1C[C@H]2[C@H](O)c1ccnc2ccc(OC)cc12 | inactive
32 | CCCCCCCCCCCCCCCC(=O)NCC(COP(=O)([O-])OCC[N+](C)(C)C)OCC (stereo not given) | inactive
33 | CC1(C)CCC=[N+]1[O-] | inactive
34 | CC(C)Cc1ccc([C@H](C)C(=O)O)cc1 | inactive
35 | O=Nc1ccc2oc(=O)ccc2c1 | inactive
36 | CC1CN(S(=O)(=O)c2cccc3cnccc23)CCN1 (stereo not given) | inactive
37 | CCCCC/C=C\CC(O)/C=C/c1cccc(CC(O)CCCCO)n1 (stereo not given) | inactive
38 | CN1[C@@H](CC(=O)c2ccccc2)CCC[C@H]1C[C@H](O)c1ccccc1 | inactive
39 | CN1C2CCC1CC(OC(=O)C(O)c1ccccc1)C2 (stereo not given) | inactive
40 | COc1cc(C(O)CO)ccc1OS(=O)(=O)O (stereo not given) | inactive
